In PubChem BioAssay (Tox21) one finds Potency data, which are given here for 35 compounds.

A short description of assay [1]: qHTS assay to identify small molecule antagonists of the estrogen receptor alpha (ER-alpha) signaling pathway - cell viability counter screen (AID 743074; calls by dose curve;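 also: HEK293 cells carrying ER-alpha-UAS-bla reporter stimulated with 17beta-estradiol; nearly all actives have a fitted effect of over 45% in size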; also: potency is read from the fitted curve at half-maximal effect).
Assay [2] in a line: qHTS assay to identify small molecule antagonists of the estrogen receptor alpha (ER-alpha) signaling pathway using the BG1 cell line - cell viability counter screen (AID 743081).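 Also: compound given together with 17beta-estradiol as the ER stimulus; series mostly up to about 70 µM; nearly all actives have a fitted effect of over 45% in size.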 Background: Quantitative high-throughput screening tests each substance at several concentrations.
Assay [3] deals with Aromatase (Homo sapiens) (UniProt P11511). Description: qHTS assay to identify aromatase inhibitors (AID 743083). Also: nearly all actives have a fitted effect of over 55% in size. Also: potency is read from the fitted curve at half-maximal effect.
Sequence of Aromatase (Homo sapiens) (P11511 whole entry, looked up): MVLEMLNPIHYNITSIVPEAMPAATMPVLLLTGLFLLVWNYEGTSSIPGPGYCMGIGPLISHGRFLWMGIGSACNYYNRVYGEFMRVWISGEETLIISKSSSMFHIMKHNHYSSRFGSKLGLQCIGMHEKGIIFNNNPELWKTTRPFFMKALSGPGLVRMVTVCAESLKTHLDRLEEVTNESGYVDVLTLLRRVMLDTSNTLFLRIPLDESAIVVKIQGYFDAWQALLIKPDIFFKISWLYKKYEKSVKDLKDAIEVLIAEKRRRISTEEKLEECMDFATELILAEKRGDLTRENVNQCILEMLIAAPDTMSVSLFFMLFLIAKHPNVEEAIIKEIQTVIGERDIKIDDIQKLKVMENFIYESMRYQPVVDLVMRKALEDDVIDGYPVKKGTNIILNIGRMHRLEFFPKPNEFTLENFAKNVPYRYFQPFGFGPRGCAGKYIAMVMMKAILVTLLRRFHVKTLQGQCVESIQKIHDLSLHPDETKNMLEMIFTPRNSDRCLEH
The nature of assay [4]: qHTS assay to identify small molecule antagonists of the thyroid receptor (TR) signaling pathway (AID 743065). Also: nearly all actives have a fitted effect of over 55% in size. Also: potency is read from the fitted curve at half-maximal effect. A digest of the protocol:
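GH3.TRE-Luc rat pituitary cells (two TREs driving luciferase) were dosed with compound, then stimulated with 1 nM T3 (final) for 23.5 h at 37 C. ONE-Glo luminescence was the read-out, with CellTiter-Fluor fluorescence as the cytotoxicity counter-screen.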

In assay [5] the test system is thyroid hormone receptor (rat, GH3 cells). Description: qHTS assay to identify small molecule agonists of the thyroid receptor (TR) signaling pathway (AID 743066; calls by dose curve).
Assay [6] concerns the target Estrogen receptor (Homo sapiens) (UniProt P03372). Description: qHTS assay to identify small molecule agonists of the estrogen receptor alpha (ER-alpha) signaling pathway (AID 743075; calls by dose curve;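 also: HEK293 GripTite cells with ER-alpha and UAS-driven beta-lactamase reporter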; also: potency is read from the fitted curve at half-maximal effect).
Assay [7] has the same target. In words: qHTS assay to identify small molecule agonists of the estrogen receptor alpha (ER-alpha) signaling pathway using the BG1 cell line (AID 743079). Also: nearly all actives have a fitted effect of over 20% in size. Also: potency is read from the fitted curve at half-maximal effect.
Assay [8] in a line: qHTS assay to identify small molecule antagonists of the estrogen receptor alpha (ER-alpha) signaling pathway using the BG1 cell line (AID 743080; calls by dose curve;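 also: BG1 cells stimulated with 17beta-estradiol alongside compound; nearly all actives have a fitted effect of over 25% in size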; also: potency is read from the fitted curve at half-maximal effect). The gist of the method: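 BG1-Luc-4E2 cells (endogenous full-length ER-alpha, stable 4×ERE-luciferase) were starved 5 days in phenol-red-free medium with 10% charcoal-stripped FBS, plated 24 h, then given compound plus 17beta-estradiol for 21.5 h at 37 C; ONE-Glo luminescence read after 30 min.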

Assay [9] addresses Estrogen receptor (Homo sapiens) (UniProt P03372). Description: qHTS assay to identify small molecule antagonists of the estrogen receptor alpha (ER-alpha) signaling pathway (AID 743069; active = well fitted curve in the direction sought with a large enough effect in the signal ratio in the repeat runs, not every such curve was filed as active; inconclusive = weak or mixed curves, or effect the other way; inactive = no such curve, though single readings can be large or run the other way; the % refers to the signal ratio; also: potency is read from the fitted curve at half-maximal effect). The gist of the method: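 Beta-lactamase FRET fluorescence is read after 2 hr at room temperature with LiveBLAzer B/G substrate. Before that, ER-alpha-bla HEK293 cells sit 4 hr after plating, then receive compound plus 17beta-estradiol and incubate 18 hr at 37C.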

A number with no mark means an inactive call. Calls of active or inactive are those of the source. Unless noted, calls follow the shape of the dose curve; as a rule, active = well fitted curve in the direction sought with a large enough effect in the repeat runs; inconclusive = weak or mixed curves; inactive = no such curve, though single readings can be large; an effect the other way counts as inactive or inconclusive.

Sequence of Estrogen receptor (Homo sapiens) (P03372 whole entry, looked up): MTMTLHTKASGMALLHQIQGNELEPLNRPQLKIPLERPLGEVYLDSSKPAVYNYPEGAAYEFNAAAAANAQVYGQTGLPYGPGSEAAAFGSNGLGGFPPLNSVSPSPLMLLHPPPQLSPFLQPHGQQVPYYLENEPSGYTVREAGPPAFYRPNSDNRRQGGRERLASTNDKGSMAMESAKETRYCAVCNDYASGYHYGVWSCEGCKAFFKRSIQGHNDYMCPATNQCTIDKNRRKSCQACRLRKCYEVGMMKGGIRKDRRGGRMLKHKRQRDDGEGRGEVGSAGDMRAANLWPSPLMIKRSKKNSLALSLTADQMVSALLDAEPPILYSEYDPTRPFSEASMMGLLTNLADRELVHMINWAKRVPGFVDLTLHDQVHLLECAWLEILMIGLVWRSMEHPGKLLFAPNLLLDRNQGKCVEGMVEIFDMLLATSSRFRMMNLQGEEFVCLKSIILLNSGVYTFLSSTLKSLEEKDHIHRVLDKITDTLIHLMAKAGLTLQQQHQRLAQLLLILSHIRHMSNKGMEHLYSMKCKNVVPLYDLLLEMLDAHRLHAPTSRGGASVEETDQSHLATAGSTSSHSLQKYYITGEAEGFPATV

Turning to `CC[C@@H](CO)NCCN[C@@H](CC)CO`, the Potency result in assay [1], in assay [2] and in assay [3] was “inactive” in each case.

As for `CCc1ccc(C)cc1`, the Potency entry in [4], in assay [5], in assay [1], in [2] and in assay [3] was “inactive” throughout.

Consider `CCN(CC)CCOc1ccccc1C(=O)CCc1ccccc1`, for which the Potency in assay [4] was 26.6 µM (active). In addition, the Potency result in [5], in assay [1], in assay [6], in assay [7], in assay [8] and in [2] was “inactive” throughout. Moreover, in assay [3], the Potency entry was “inactive”.

`COc1ccc(/C=C/C(=O)c2ccc(OC)cc2OC)cc1`: the Potency in assay [4] was 26.6 µM (active). The Potency result in assay [5], in assay [1], in assay [2] and in assay [3] was “inactive” each time.

As to `Cc1ccc2nc(N)[nH]c(=O)c2c1Sc1ccncc1`, the figures for the Potency in assay [4], in assay [1] and in [3] were 8.41 µM (active), 3.01 µM (active) and 9.44 µM (active), respectively. Further, the Potency entry in assay [5] and in assay [2] was “inactive” throughout.

Consider `CC(C)(C)CCCCCCOC(=O)c1ccccc1C(=O)OCCCCCCC(C)(C)C`, for which the Potency result in assay [4], in assay [9], in [6], in assay [7], in [8] and in [2] was “inactive” each time. In assay [3], the Potency result was “inactive”.

For `O=S(=O)(O)CO`, the Potency result in assay [4], in assay [5], in [1], in assay [2] and in [3] was “inactive” in each case.

`Cc1ccc2c(c1[N+](=O)[O-])C(=O)c1ccccc1C2=O`: the Potency entry in assay [5], in [1], in assay [6], in [2] and in assay [3] was “inactive” each time. For the same compound, in assay [7], the Potency was 3.78 µM (active).

As for `Cc1ccc(N(CC2=NCCN2)c2cccc(O)c2)cc1`, the Potency result in assay [5], in assay [9], in assay [1], in assay [6], in [8] and in [2] was “inactive” throughout. Also, the Potency entry in assay [3] is “inactive”.

With `CCCCCCCC(=O)Oc1c(Br)cc(C#N)cc1Br`, the Potency result in assay [5], in assay [6] and in assay [2] was “inactive” throughout. Moreover, the Potency in [8] and in assay [3] was 60.9 µM (active) in each case.

Turning to `NC(=O)c1ccccc1[N+](=O)[O-]`, the Potency entry in [4], in assay [5], in [1], in assay [6], in [7] and in assay [8] was “inactive” throughout. Further, the Potency entry in [2] and in [3] was “inactive” in each case.

As for `CCCCCCCCCCCSCC(=O)O`, the Potency in [9] was 54.9 µM [inconclusive] (active). Besides, the Potency entry in assay [1], in assay [6], in assay [8], in assay [2] and in [3] was “inactive” in each case.

With `O=C(c1ccccc1)c1ccc(O)cc1`, the Potency entry in [4], in [5], in [1], in [2] and in assay [3] was “inactive” in each case. Besides, the Potency in assay [7] was 9.8 µM (active).

For the compound `Oc1ccc2c(c1)Cc1ccccc1-2`, the Potency result in assay [5], in assay [1], in [2] and in [3] was “inactive” in each case. The Potency in assay [6] was 24.5 µM [activator] (active); in assay [7], 13.7 µM (active).

As for `CCNc1nc(N)nc(Cl)n1`, the Potency entry in assay [4], in [1] and in assay [2] was “inactive” each time.

Regarding `CCN(CC)C(=O)N1CCN(C)CC1`, the Potency result in assay [1], in assay [2] and in assay [3] was “inactive” throughout.

Consider `CCCc1nc2c(C)cc(-c3nc4ccccc4n3C)cc2n1Cc1ccc(-c2ccccc2C(=O)O)cc1`, for which the Potency entry in assay [5], in assay [1], in [6], in assay [7], in assay [8] and in assay [2] was “inactive” throughout. The Potency entry in [3] is “inactive”.

Consider `CCCCC[C@H](O)/C=C/[C@H]1[C@H](O)CC(=O)[C@@H]1C/C=C\CCCC(=O)O`, for which the Potency entry in assay [5], in assay [1] and in [3] was “inactive” each time.

As to `O=C1c2ccccc2C(=O)c2c(O)ccc(O)c21`, the Potency entry in [5] and in assay [1] was “inactive” in each case.

On to `O=C(O)CCC(=O)c1ccc(-c2ccccc2)cc1`, for which the Potency result in assay [1], in assay [2] and in assay [3] was “inactive” each time.

As to `C[C@H](CS)C(=O)N1CCC[C@H]1C(=O)O`, the Potency result in [4], in [5], in [1], in [2] and in assay [3] was “inactive” each time.

As for `COc1cc(OC)c2ccc(=O)oc2c1`, the Potency entry in [4], in assay [5], in assay [1], in [6], in assay [7] and in [8] was “inactive” in each case. Also, in [3], the Potency result is “inactive”.

On to `CC1C(C)(C)C2=C(C(=O)CCC2)C1(C)C` (stereo not drawn), for which the Potency entry in [4], in assay [5], in assay [9], in assay [1], in assay [6] and in assay [7] was “inactive” in each case. Besides, the Potency result in assay [8], in [2] and in assay [3] was “inactive” each time.

In the case of `CCCC(=O)OC(=O)CCC`, the Potency result in assay [4], in [5], in assay [2] and in [3] was “inactive” each time.

For the compound `C[C@@H]1[C@H](O)[C@@H](C)/C=C/C=C\C=C\C=C\C=C\C=C\C=C\[C@H](O[C@@H]2O[C@H](C)[C@@H](O)[C@H](N)[C@@H]2O)C[C@@H]2O[C@](O)(C[C@@H](O)C[C@@H](O)[C@H](O)CC[C@@H](O)C[C@@H](O)CC(=O)O[C@H]1C)C[C@H](O)[C@H]2C(=O)O` (stereo in doubt), the Potency entry in [9], in [1], in assay [6], in [7], in assay [8] and in assay [2] was “inactive” in each case. Besides, the Potency result in assay [3] was “inactive”.

Regarding `Nc1ccn([C@H]2CS[C@@H](CO)O2)c(=O)n1`, the Potency entry in assay [1], in assay [2] and in assay [3] was “inactive” each time.

For `C1CCCCC1`, the Potency result in assay [4], in assay [5], in assay [1], in assay [2] and in [3] was “inactive” in each case.

For `CN=C(N)NC(=O)Nc1c(C)cccc1C`, the Potency result in [9], in [1], in assay [6], in [7], in assay [8] and in assay [3] was “inactive” each time.

Turning to `COc1ccc(C2C(=O)c3ccccc3C2=O)cc1`, the Potency result in assay [4], in assay [5], in [1], in assay [6], in assay [8] and in assay [2] was “inactive” each time. The Potency entry in assay [3] is “inactive”. Besides, the Potency in [7] was 23.7 µM (active).

Consider `Cc1ccc(NC(=O)N(C)C)cc1NC(=O)N(C)C`, for which the Potency result in [4], in assay [5], in [1], in assay [6], in [7] and in [8] was “inactive” throughout. For the same compound, the Potency entry in assay [2] and in assay [3] was “inactive” throughout.

Take `CC(=O)OCC(C)C`: the Potency entry in assay [6], in assay [2] and in assay [3] was “inactive” throughout.

`CCCCCc1ccco1`: the Potency entry in [5], in [1], in assay [2] and in assay [3] was “inactive” each time.

Consider `COc1ccc(C(=O)NCc2ccc(OCCN(C)C)cc2)cc1OC`, for which the Potency entry in assay [4], in assay [5], in assay [9], in assay [1], in assay [6] and in [7] was “inactive” in each case. Besides, the Potency entry in [2] and in assay [3] was “inactive” throughout.

Take `CSCC[C@H](NC(=O)[C@H](Cc1c[nH]c2ccccc12)NC(=O)CCNC(=O)OC(C)(C)C)C(=O)N[C@@H](CC(=O)O)C(=O)N[C@@H](Cc1ccccc1)C(N)=O`: the Potency result in [1], in assay [6], in assay [7], in assay [8] and in assay [3] was “inactive” throughout.

Regarding `CCCCCCCC/C=C\CCCCCCCC(=O)OCCO`, the Potency entry in assay [5], in assay [9], in [1], in assay [6], in [7] and in assay [8] was “inactive” in each case. The Potency result in assay [2] and in assay [3] was “inactive” each time.
